Results taken from PubChem BioAssay AID602440 (Sanford-Burnham Center for Chemical Genomics, 2012).
The whole screen tested about 360,000 compounds, of which about 2,300 (0.64%) were called active. The sample holds actives, similar compounds and a random draw of the others, so the mix is not that of the screen. A number with no mark means an inactive call. No stated cut-off is given here; in the data, active means inhibition mostly above about 40% (no sharp cut-off); inactive means mostly below about 27%.

biological target: Sentrin-specific protease 8 (Homo sapiens) (UniProt Q96LD8); assay: human SENP8 protease inhibitors, primary screen, biochemical, fluorescence, Nedd8 protein substrate, uHTS (AID 602440); conditions: recombinant SENP8, Nedd8 substrate fluorescence; at 20 µM; hits give high values
Sequence (Q96LD8 whole entry, looked up): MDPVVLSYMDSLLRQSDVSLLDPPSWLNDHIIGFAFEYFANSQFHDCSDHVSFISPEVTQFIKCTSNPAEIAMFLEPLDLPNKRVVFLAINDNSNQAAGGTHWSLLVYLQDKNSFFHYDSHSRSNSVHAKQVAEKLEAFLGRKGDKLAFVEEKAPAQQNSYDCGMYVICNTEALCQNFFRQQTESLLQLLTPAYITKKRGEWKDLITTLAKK

| SMILES | inhibition |
| --- | --- |
| COc1cc2c(cc1OC)C(=O)NCC(C)(C)O2 | 15.5% |
| CC1(C)Cc2cccc(OCC(=O)Nc3nccs3)c2O1 | 42.4% (active) |
| Cc1ccccc1CN1CCN(C(=O)c2cccc(F)c2)CC1 | 17.2% |
| COc1cccc(Nc2nnc(SCC(=O)N3CC(=O)Nc4ccccc43)s2)c1 | -6.6% |
| N#Cc1c(N)nc2c3c(sc(=N)c2c1N)NC(=O)CC3c1ccccc1Cl (stereo not drawn) | -174% |
| CCCC(O)(c1ccc(OC)cc1)C(CN(C)C)c1ccccc1 (stereo not drawn) | 10.7% |
| CC1=NOC(=O)/C1=C\c1ccccc1 | 42.9% (active) |
| COC(=O)Cn1c2ccc(C)cc2c2nc(C)sc21 | 65.4% (active) |
| CN(C)CCCn1c(SCCN2C(=O)c3ccccc3C2=O)nc2ccccc2c1=O | 2.7% |
| CC(C)[C@H](NC(=O)N1CC(=O)Nc2ccccc21)C(=O)N[C@@H](Cc1c[nH]c2ccccc12)C(=O)O | 57.9% (active) |
| Cc1cc([N+](=O)[O-])ccc1NCc1cccc([N+](=O)[O-])c1 | 29.2% |
| CC(NC(=O)C1CCC(CNc2c(N3CCOCC3)c(=O)c2=O)CC1)c1ccccc1 (stereo not drawn) | 9.1% |
| Cc1oc2c(C)c3oc(=O)c(CC(=O)N[C@@H](CC(C)C)C(=O)N[C@@H](Cc4ccccc4)C(=O)O)c(C)c3cc2c1C | -222% |
| Cc1cccc(C)c1NC(=O)CNC(=O)C1CCCC1 | 11.2% |
| CC1=C/C(=N\OS(=O)(=O)c2ccccc2)C=CC1=O | 52.9% (active) |
| Cc1ccc(S(=O)(=O)N[C@H](CO)C(C)C)cc1 | 11.7% |
| CCOCCCn1c(SCC(=O)Nc2cc(OC)ccc2OC)nc2ccccc2c1=O | -19.4% |
| Cc1cccc(N2CCN(c3ccc(C(N)=O)cc3[N+](=O)[O-])CC2)c1C | 15.7% |
| COc1ccc(NC(=O)N2CCCC(c3nc(-c4ccc(F)cc4)no3)C2)cc1 (stereo not drawn) | 9.6% |
| COC(=O)C(C)N=Cc1ccccc1 (stereo not drawn) | 0.2% |
| CN(C(=O)COC(=O)CNC(=O)C12CC3CC(CC(C3)C1)C2)c1ccccc1 | 2% |
| CN1C(=O)/C(=C/C=C2\SCCN2C)OC1=S | 43.8% (active) |
| Cc1ccc(-n2nc3c(=O)n(C(C)C(=O)NCc4ccc5c(c4)OCO5)nc(C)c3c2C)cc1 (stereo not drawn) | 3.2% |
| COC(=O)C1=C(C(=O)OC)[C@@H]2N(C)c3ccccc3[C@@]23C[C@@H](C(=O)OC)N(C(=O)c2ccco2)C3=N1 | 3.7% |

| SMILES | inhibition |
| --- | --- |
| Cc1c(NS(=O)(=O)c2cccc(C(=O)Nc3ccc(SC(F)F)cc3)c2)c(=O)n(-c2ccccc2)n1C | -1.9% |
| Cc1noc(C)c1NC(=O)Nc1ccc2c(c1)C(=O)N([C@H](C)CO)C[C@H](C)[C@@H](CN(C)S(=O)(=O)c1cn(C)cn1)O2 | -6% |
| O=C(NCc1ccco1)/C(=C\c1cccc([N+](=O)[O-])c1)NC(=O)c1ccco1 | 9.4% |
| COc1ccc(-c2c(NC(=O)c3ccco3)oc3ccc(Cl)cc3c2=O)cc1 | -71.5% |
| CC1CCN(c2ccc([N+](=O)[O-])c(SCCO)c2)CC1 | 40.3% (active) |
| COC(=O)c1cc(NC2c3ccccc3C(=O)N2c2ccc(Cl)cn2)cc(C(=O)OC)c1 (stereo not drawn) | -28% |
| CC(C)CC(=O)N=C1SC2CS(=O)(=O)CC2N1CCc1ccccc1 (stereo not drawn) | 42% (active) |
| CCc1ccccc1NC(=O)c1ccc2c(c1)CCN2S(C)(=O)=O | 22.2% |
| COc1ccc(CCNC(=O)CN(c2ccccc2)S(C)(=O)=O)cc1 | 13.5% |
| O=C(CCN1C(=O)COc2ccccc21)NCCCN1CCN(c2ccc(F)cc2)CC1 | 12.7% |
| CN(C)S(=O)(=O)c1ccc(C(=O)NCC2(N3CCOCC3)CCCCC2)cc1 | 5.2% |
| CCc1ccc(C(=O)NC(=S)Nc2ccccc2N2CCOCC2)cc1 | 30.3% |
| CCn1cc(C(=O)NCC(=O)NC(C)(C)CO)c(=O)c2cc3c(cc21)OCO3 | -75.3% |
| CCOc1cc(NC(=O)Nc2ccccc2)c(OCC)cc1NC(=O)CC | -0.4% |
| COc1ccc(NC(=O)/C(N=Nc2cccc(S(=O)(=O)Nc3ccc(SC(F)F)cc3)c2)=C(\C)O)cc1 | 38.3% (active) |
| O=C1CC(Cc2ccc(Cl)cc2)C(=O)N1c1cc(Cl)ccn1 (stereo not drawn) | 9.6% |
| COC(=O)[C@]12CCCCC=C1N(CCC1=CCCCC1)C(=O)[C@H](CC(=O)NCC1CCCCC1)C2 | 10.5% |
| CCOC(=O)c1cc(NC(=O)SCC(=O)O)c(C)nc1C | -84.4% |
| COc1cc(C(=S)N2CCOCC2)cc(OC)c1OC(=O)c1cc([N+](=O)[O-])cc([N+](=O)[O-])c1 | 40.9% (active) |
| O=C(CCN1CCCCC1)Nc1ccc(F)c(F)c1 | 19.3% |
| COc1ccc(Cc2nnc(SCC(=O)c3cccc([N+](=O)[O-])c3)n2C)cc1 | 10.4% |
| COc1cccc(N2CC(C(=O)NCc3n[nH]c(=O)c4ccccc34)CC2=O)c1 (stereo not drawn) | -0.8% |
| N#Cc1cccc(NC(=O)c2cc(C3CCCCN3C(=O)CCc3ccccc3)on2)c1 (stereo not drawn) | 8.1% |
| Cc1cc2c(C)nc(N/N=C/c3ccccc3)nc2o1 | -29.4% |

| SMILES | inhibition |
| --- | --- |
| COc1ccc(-c2[nH]ncc2CN(C)Cc2cc(C)[nH]n2)c(F)c1 | 8.6% |
| CC(OC(=O)Cc1ccc(F)cc1)C(=O)N1CCc2ccccc21 (stereo not drawn) | -2.8% |
| CCOC(=O)c1c(C)oc(C)c(C(=O)OCC)c1=O | 11.2% |
| FC(F)(F)c1cc(C(F)(F)F)c2ccc(N3CCN(c4ccccc4)CC3)nc2n1 | -2.9% |
| Nc1nnn(CC(=O)N/N=C/c2ccccc2)n1 | -8.5% |
| COc1ccc(N(CC(=O)NCCSCc2cccc(Cl)c2)S(C)(=O)=O)cc1 | 16.9% |
| CCN(CC)S(=O)(=O)c1ccc(N2CCOCC2)c(NC(=O)C2CSC3(C)CCC(=O)N23)c1 (stereo not drawn) | -11.2% |
| CN1CCc2ccccc2C1Cc1ccccc1NC(=O)c1sc2ccccc2c1Cl (stereo not drawn) | 53.8% (active) |
| O=C1OCCN1C(=O)[C@H]1[C@H](c2ccc(Cl)cc2)C(c2cccc(Cl)c2)=NN1c1ccc(Br)cc1 | -366% |
| COc1ccc(C(=O)c2c3ccc([N+](=O)[O-])cc3[n+]([O-])n2CCCN)cc1 | 48.4% (active) |
| COC(=O)C(C)n1cnc2c(nnn2-c2ccc(F)cc2)c1=O (stereo not drawn) | 4.4% |
| CCCc1c(-c2ccccc2F)ncn1Cc1ccccc1OC | 2.7% |
| Clc1ccc(C2=CSC3=Nc4cccc5cccc(c45)N23)cc1 | 70.7% (active) |
| CN(C)S(=O)(=O)c1cc(C(=O)Nc2ccn(C)n2)c(Cl)cc1Cl | 19.3% |
| O=S(=O)(c1ccc(-c2ccccc2)cc1)N1CCCC1 | 7.9% |
| Cc1c(NC(=O)Nc2cccc([N+](=O)[O-])c2)c(=O)n(-c2ccccc2)n1C | 9.3% |
| O=C(COC(=O)c1ccc2ncsc2c1)Nc1ccc(Cl)cc1 | -18.6% |
| CCOC(=O)N1CCN(c2c(NCCCN3CCCC(C)C3)c(=O)c2=O)CC1 (stereo not drawn) | 21.3% |
| Oc1ccc(N=Cc2sc3ccccc3c2Cl)cc1 | 87.5% (active) |
| CCCOc1cccc(C(=O)Nc2ccccc2C(=O)N2CCN(C)CC2)c1 | 4.7% |
| CC(C)C[C@H](NC(=O)N1CC(=O)Nc2ccccc21)C(=O)N[C@H](Cc1ccccc1)C(=O)O | 28.1% |
| Cc1ccc(C(=O)N/C(=C/c2ccc(-c3cccc([N+](=O)[O-])c3)o2)C(=O)NCCCN(C)C)cc1 | 51.7% (active) |
| CC(C)C[C@@H](CO)N1CCN(Cc2ccc(O)cc2)CCC1=O | -5% |
| Cc1ccc(S(=O)(=O)N2[C@@H](c3cccc4ccccc34)C(C(=O)O)=C[C@H]2C(C)(C)C)cc1 | 1.1% |

| SMILES | inhibition |
| --- | --- |
| O=C(/C=C/c1ccc([N+](=O)[O-])o1)NNC(=O)c1ccc(F)cc1 | 19.8% |
| Cc1nn(Cc2ccc(Cl)cc2)c(Cl)c1/C=N/NC(=O)CNc1ccccc1F | 7.1% |
| CC(C(=O)NC1CCCC1)N1CCN(S(=O)(=O)c2ccccc2Cl)CC1 (stereo not drawn) | 7.4% |
| Cc1cc([N+](=O)[O-])c(NC2CCCCC2)c([N+](=O)[O-])c1 | 45.6% (active) |
| CC(C)[C@H](NC(=O)N1c2ccccc2NC(=O)[C@@H]1C(C)C)C(=O)N[C@H](C(=O)O)c1ccccc1 | 37% |
| NN=C(NN=Cc1ccccc1)c1ccccc1 | 49.4% (active) |
| C=CCOc1ccc(/C=C2\SC(=S)N(CCC(=O)O)C2=O)cc1 | 40.8% (active) |
| Cc1cc(C)cc(NC(=O)NC2CCCCCCC2)c1 | 1.8% |
| COc1cc(C(C(=O)NC2CCCC2)N(C(=O)c2ccco2)c2ccccc2C(C)=O)cc(OC)c1OC (stereo not drawn) | 10.1% |
| O=C(Nc1ccccc1C(=O)N1CCOCC1)C1CCC(=O)N1C1CCCC1 (stereo not drawn) | 7.7% |
| COCCNC(=S)N1CCC(NC(=O)C23CC4CC(CC(C4)C2)C3)CC1 | 8.9% |
| CCc1[nH]nc(C(=O)N2CCCC(CO)(Cc3ccc(F)cc3F)C2)c1C (stereo not drawn) | 3.5% |
| CCN(CC)C(=O)CC1(c2ccccc2OC)CCOC(C(C)C)C1 (stereo not drawn) | 4% |
| CCOC(=O)C(C)n1cnc2c(nnn2-c2ccc(F)cc2)c1=O (stereo not drawn) | 6.3% |
| Cc1ccc2c(=O)cc(C(=O)NCCc3ccc(S(N)(=O)=O)cc3)oc2c1C | 12.8% |
| CCN=C1SC(CC(=O)Nc2ccc(C)cc2)C(=O)N1CC (stereo not drawn) | 40.5% (active) |
| COc1ccc(Br)cc1/C=N/Nc1ccc(S(=O)(=O)Nc2ccccc2C(=O)O)cc1[N+](=O)[O-] | 46.4% (active) |
| O=S1(=O)CCN2C(=N1)SC1=C2CCN(Cc2ccccc2)C1 | 21.1% |
| Cn1nc(C(F)(F)F)c(C(=O)Nc2cccc(C(F)(F)F)c2)c1SCc1ccc(Cl)cc1 | 5.4% |
| O=C(CSc1nnc2ccccn12)c1ccccc1 | -1.2% |
| CCN(CC(=O)NC(C)C)C(=O)c1cc(S(=O)(=O)N2CCCCC2)ccc1N1CCCCC1 | 2.8% |
